Records with an inconclusive call do not appear. Activity calls are given as the source filed them. Unless noted, the call rests on the fitted dose curve; in most records, active means well fitted curve in the direction sought with a large enough effect in the repeat runs; inconclusive means weak or mixed curves; inactive means no such curve, though single readings can be large; an effect the other way counts as inactive or inconclusive.
How the values were obtained:
[1] = qHTS assay to identify small molecule antagonists of the estrogen related receptor (ERR) signaling pathway - cell viability counter screen (AID 1224818);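 further: series mostly up to about 46 µM; viability measured after 17.5 h of compound exposure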
Method in brief: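 In the same ERR cell assay, compound-treated wells (17.5 h, 37 C) were multiplexed with a fluorogenic viability reagent, CellTiter-Fluor, read after 30 min to flag cytotoxic substances.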

[2] = qHTS assay to identify small molecule antagonists of the estrogen related receptor (ERR) signaling pathway (AID 1224819;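 further: luminescence from an ERR-driven luciferase reporter measured with One-Glo reagent; series mostly up to about 46 µM; nearly all actives have a fitted effect of over 50% in size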)
Method in brief: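 qHTS in ERR cells, 2,000/well, 1536 format. Cpd (DMSO) added after 6 h settle, 18 h 37 C. One-Glo luminescence, 30 min RT.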

[3] = qHTS assay to identify small molecule agonists of the estrogen related receptor (ERR) signaling pathway (AID 1224820)
Method in brief: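 Cells: ERR line from NTP, 2,000/well. Pre-incubation 6 h, 37 C/5% CO2. Compound (DMSO) pin transfer, 18 h 37 C. One-Glo, 30 min RT, luminescence.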

[4] = system: estrogen-related receptor alpha (ERRalpha) with PGC-1alpha coactivator, human; experiment: qHTS assay to identify small molecule antagonists of the estrogen related receptor signaling pathway with the pleiotropic PPARgamma coactivator (PGC) (AID 1224821; calls by dose curve;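 further: series mostly up to about 46 µM; lower luminescence signal means antagonism of PGC/ERR signalling; nearly all actives have a fitted effect of over 50% in size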)
Method in brief: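 Luminescent read-out (One-Glo, 30 min at room temperature) following 18 h treatment of PGC/ERR cells at 37 C with compounds delivered in DMSO. Cells had settled 6 h at 37 C/5% CO2 before dosing.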

[5] = qHTS assay to identify small molecule antagonists of the estrogen related receptor signaling pathway with the pleiotropic PPARgamma coactivator (PGC) cell viability counter screen (AID 1224822; further: series mostly up to about 46 µM)
Method in brief: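 Compounds in DMSO, with positive and negative controls, were applied to PGC/ERR cells (2,000/well) and left 17.5 h at 37 C before CellTiter-Fluor detection.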

[6] = qHTS assay to identify small molecule agonists of the estrogen related receptor signaling pathway with the pleiotropic PPARgamma coactivator (PGC) (AID 1224823)
Method in brief: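 Steps: plate PGC/ERR cells at 2,000 cells/well; incubate 6 h, 37 C/5% CO2; pin-transfer compounds (DMSO); incubate 18 h, 37 C; add One-Glo; 30 min RT; read luminescence.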

[7] = qHTS assay to identify small molecule antagonists of the estrogen related receptor (ERR) signaling pathway from Tox21 library - cell viability counter screen (AID 1224834); further: nearly all actives have a fitted effect of over 30% in size
Method in brief: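 CellTiter-Fluor fluorescence measured; ERR cells; 17.5 h compound incubation at 37 C; 30 min reagent step.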

[8] = qHTS assay to identify small molecule antagonists of the estrogen related receptor signaling pathway with the pleiotropic PPARgamma coactivator (PGC) from Tox21 10K library (AID 1224841; call rule not given here; further: series mostly up to about 92 µM; actives are mostly falling curves and most rising ones were filed inactive; nearly all actives have a fitted effect of over 50% in size)
Method in brief: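 Each well held 2,000 PGC/ERR cells, pre-incubated six hours (37 C, 5% CO2). Test substances in DMSO were added by pin tool and left for 18 h at 37 C before luciferase detection by One-Glo.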

[9] = qHTS assay to identify small molecule agonists of the estrogen related receptor signaling pathway with the pleiotropic PPARgamma coactivator (PGC) from Tox21 10K library (AID 1224842); further: nearly all actives have a fitted effect of over 15% in size
Method in brief: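 PGC/ERR reporter cell line, 2,000 cells per well, incubated 6 h at 37 C before 23 nL compound in DMSO was added. After 18 h at 37 C, One-Glo luminescence read following 30 min at room temperature.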

[10] = qHTS assay to identify small molecule antagonists of the estrogen related receptor (ERR) signaling pathway from Tox21 library (AID 1224848); further: nearly all actives have a fitted effect of over 50% in size
Method in brief: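 ERR reporter cell line (from NTP) seeded 2,000 cells/well, rested 6 h at 37 C/5% CO2, then pin-dosed with compounds in DMSO. After 18 h at 37 C, ONE-Glo added; luminescence read after 30 min at room temperature.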

[11] = molecular target: Acetylcholinesterase (Homo sapiens) (UniProt P22303); experiment: Acetylcholinesterase (AChE) small molecule antagonists: colormetric cell-based qHTS assay (AID 1347395; calls by dose curve; further: nearly all actives have a fitted effect of over 30% in size)
Chain of Acetylcholinesterase (Homo sapiens) (P22303 whole entry, looked up): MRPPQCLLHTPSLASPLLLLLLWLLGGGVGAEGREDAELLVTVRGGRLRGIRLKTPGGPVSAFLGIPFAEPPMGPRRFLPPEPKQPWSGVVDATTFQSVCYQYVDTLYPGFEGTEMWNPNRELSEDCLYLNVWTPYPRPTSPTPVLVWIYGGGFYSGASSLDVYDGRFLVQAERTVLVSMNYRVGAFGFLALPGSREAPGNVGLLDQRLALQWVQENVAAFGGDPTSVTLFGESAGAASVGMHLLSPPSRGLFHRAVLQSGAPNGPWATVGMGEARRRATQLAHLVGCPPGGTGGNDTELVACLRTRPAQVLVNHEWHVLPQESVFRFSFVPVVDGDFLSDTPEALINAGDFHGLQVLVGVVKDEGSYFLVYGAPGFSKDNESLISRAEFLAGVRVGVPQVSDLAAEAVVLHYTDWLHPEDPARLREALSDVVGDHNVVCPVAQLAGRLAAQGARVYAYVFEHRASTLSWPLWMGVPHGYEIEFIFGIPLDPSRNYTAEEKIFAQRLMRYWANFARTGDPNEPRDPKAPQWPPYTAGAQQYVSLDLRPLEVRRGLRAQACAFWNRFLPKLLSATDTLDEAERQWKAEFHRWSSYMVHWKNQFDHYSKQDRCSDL
Method in brief: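 Colorimetric read-out: DTNB detects thiocholine released when cellular AChE in SH-SY5Y cells hydrolyses acetylthiocholine. Cells attached overnight, received compound for 30 min at 37 C, then substrate mix for 90 min at 37 C.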

[12] = molecular target: Acetylcholinesterase (Homo sapiens) (UniProt P22303); experiment: Acetylcholinesterase (AChE) small molecule antagonists: enzyme-based qHTS assay (AID 1347397; calls by dose curve; further: nearly all actives have a fitted effect of over 55% in size); settings: Potency: AChE enzyme activity inhibition; outcome: AChE enzyme activity inhibition
Method in brief: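 Recombinant human AChE (50 mU/mL) preincubated with compound 30 min at room temperature; acetylthiocholine plus DTNB then added, and thiocholine formation read colorimetrically after 10 min at room temperature. DMSO served as vehicle control.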

[13] = molecular target: Acetylcholinesterase (Homo sapiens) (UniProt P22303); experiment: Acetylcholinesterase (AChE) small molecule antagonists: fluorescence cell-based qHTS assay (AID 1347398; calls by dose curve; further: nearly all actives have a fitted effect of over 50% in size); settings: Potency: AChE activity; outcome: AChE activity
Method in brief: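 SH-SY5Y cells (2000/well), attached overnight, incubated with compound 30 min at 37 C. Acetylthiocholine plus Thiolite Green then added for 40 min at room temperature. Thiocholine fluorescence (Ex/Em 490/520 nm) reports cellular AChE activity.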

Measured: Potency

NCCCP(=O)(O)O
inactive: [1] | [2] | [3] | [4] | [5] | [6]

CCn1cc(C(=O)O)c(=O)c2ccc(C)nc21
inactive: all assays above

CC(C)CC(NP(=O)(O)O[C@@H]1O[C@@H](C)[C@H](O)[C@@H](O)[C@H]1O)C(=O)NC(Cc1c[nH]c2ccccc12)C(=O)O (stereo partly specified)
inactive: [1] | [2] | [3] | [4] | [5] | [6]

S=C(NC1CCCCC1)N1CCC(c2cnc[nH]2)CC1
inactive: [1] | [2] | [3] | [4] | [5] | [6]

Source: PubChem BioAssay (Tox21)
